The supplement of paper PMC8975748
Where a name gives a salt, the structure may show the parent alone.

test system: Saccharomyces cerevisiae BY4741 SeMeCo community; test: z-score of subpopulation abundance vs DMSO median, subpopulation auxotrophic for HU; higher = larger share of this subpopulation than in DMSO controls; details: 10 µM; 24 h; SM minimal medium; subpopulation (auxotrophy): HU
Experimental: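 Fluorescent four-plasmid SeMeCo (self-establishing metabolically cooperating S. cerevisiae BY4741 community; plasmids pH-mRuby2, pL-mWasabi, pU-eCFP, pM-TagRFP657) was grown 24 h in minimal SM medium with each Selleck FDA-approved drug at 10 µM in 384-well plates. Cells were fixed and imaged by high-content confocal microscopy. For each auxotrophic subpopulation (and the prototroph), a z-score gives the deviation from the DMSO vehicle-control population median.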

In order of rising “z-score of subpopulation abundance” value:
1. COc1ccc2c3c([nH]c2c1)C(C)=NCC3 [Harmaline]  -7.98
2. COc1cc2c(cc1OC)C1CC(=O)C(CC(C)C)CN1CC2 (centres undefined) [Tetrabenazine (Xenazine)]  -1.24
3. Oc1cccc2cccnc12 [8-Hydroxyquinoline]  -1.16
4. CCN(C)C(=O)Oc1cccc([C@H](C)N(C)C)c1 [Rivastigmine Tartrate]  -0.86
5. CC[C@@H](C(N)=O)N1CCCC1=O [Levetiracetam]  -0.75
6. CC[C@@]1(O)C(=O)OCc2c1cc1n(c2=O)Cc2cc3ccccc3nc2-1 [Camptothecin]  -0.74
7. COc1ccc(C=O)cc1 [p-Anisaldehyde]  -0.72
8. C[C@@H]1O[C@@H](O[C@H]2C[C@@H](O)[C@]3(CO)[C@H]4[C@H](O)C[C@]5(C)[C@@H](C6=CC(=O)OC6)CC[C@]5(O)[C@@H]4CC[C@]3(O)C2)[C@H](O)[C@H](O)[C@H]1O [Ouabain]  -0.71
9. C#C[C@]1(O)C=C[C@H]2[C@@H]3CCC4=CC(=O)CC[C@@H]4[C@H]3CC[C@@]21CC [Gestodene]  -0.67
10. CCOC(=O)Nc1ccc(NCc2ccc(F)cc2)cc1N [Retigabine]  -0.59
11. O=c1cccc2n1C[C@@H]1CNC[C@H]2C1 [Cytisine]  -0.56
12. CN[C@@H]1[C@@H](O)[C@@H](O[C@@H]2[C@@H](O)[C@H](O[C@H]3O[C@H](CN)CC[C@H]3N)[C@@H](N)C[C@H]2N)OC[C@]1(C)O.CN[C@@H]1[C@@H](O)[C@@H](O[C@@H]2[C@@H](O)[C@H](O[C@H]3O[C@H]([C@@H](C)N)CC[C@H]3N)[C@@H](N)C[C@H]2N)OC[C@]1(C)O.CN[C@@H]1[C@@H](O)[C@@H](O[C@@H]2[C@@H](O)[C@H](O[C@H]3O[C@H]([C@@H](C)NC)CC[C@H]3N)[C@@H](N)C[C@H]2N)OC[C@]1(C)O [Gentamicin Sulfate]  -0.53
13. CC(=O)O[C@H]1C[C@@H]2CC[C@@H]3[C@H](CC[C@@]4(C)[C@H]3C[C@H]([N+]3(C)CCCCC3)[C@@H]4OC(C)=O)[C@@]2(C)C[C@@H]1[N+]1(C)CCCCC1 [Pancuronium dibromide]  -0.53
14. CN1[C@@H]2C[C@@H](OC(=O)[C@H](CO)c3ccccc3)C[C@H]1[C@@H]1O[C@@H]12 [Scopolamine HBr trihydrate]  -0.46
15. CC(C)N(CCC(C(N)=O)(c1ccccc1)c1ccccn1)C(C)C (centres undefined) [Disopyramide]  -0.45
16. CN(C)[C@@H]1C(=O)C(C(N)=O)=C(O)[C@@]2(O)C(=O)C3=C(O)c4c(O)ccc(Cl)c4[C@@](C)(O)[C@H]3C[C@@H]12 [Chlortetracycline HCl]  -0.42
17. CN1[C@@H]2CC[C@H]1C[C@@H](OC(=O)[C@H](CO)c1ccccc1)C2 [Hyoscyamine]  -0.35
18. CN1C(=O)COc2c(C(=O)NC3CN4CCC3CC4)cc(Cl)cc21 (centres undefined) [Azasetron HCl]  -0.34
19. CN(C)C(=O)Oc1cccc([N+](C)(C)C)c1 [Neostigmine Bromide]  -0.26
20. CNC1CC(N)C(O)C(OC2OC(CO)C(O)C3OC4(OC(C(N)CO)C(O)C(O)C4O)OC23)C1O (centres undefined) [Hygromycin B]  -0.07
21. COc1ccc(C(CN(C)C)C2(O)CCCCC2)cc1 (centres undefined) [Venlafaxine HCl]  -0.07
22. C[N+](C)(C)CCCCCCCCCC[N+](C)(C)C [Decamethonium Bromide]  -0.06
23. Nc1nc(N)nc(NC2CC2)n1 [Cyromazine]  0.05
24. COC(=O)C1=CCCN(C)C1 [Arecoline HBr]  0.06
25. CCN1CC2(OC(=O)c3ccccc3NC(C)=O)CCC(OC)C34C1C(CC23)C1(O)CC(OC)C2CC4C1(O)C2OC (centres undefined) [Lappaconitine]  0.26
26. NCC(O)c1ccc(O)cc1 (racemic) [(+,-)-Octopamine HCl]  0.29
27. CC[C@H]1CN2CC[C@]3(C(=O)Nc4ccccc43)[C@@H]2C[C@@H]1/C(=C\OC)C(=O)OC [Rhynchophylline]  0.35
28. C=CCN1C[C@H](C(=O)N(CCCN(C)C)C(=O)NCC)C[C@@H]2c3cccc4[nH]cc(c34)C[C@H]21 [Cabergoline]  0.39
29. COc1ccc(C(CN(C)C)C2(O)CCCCC2)cc1 (centres undefined) [Venlafaxine]  0.4
30. O=[N+]([O-])C(Br)(CO)CO [Bronopol]  0.4
31. NC(=O)CN1CCCC1=O [Piracetam]  0.46
32. Nc1ccncc1 [4-Aminopyridine]  0.52
33. C[N+]1(C)[C@@H]2C[C@@H](OC(=O)[C@H](CO)c3ccccc3)C[C@H]1[C@@H]1O[C@@H]12 [Methscopolamine]  0.7
34. CN(C)[C@@H]1C(=O)C(C(N)=O)=C(O)[C@@]2(O)C(=O)C3=C(O)c4c(O)cccc4[C@@](C)(O)[C@H]3[C@H](O)[C@@H]12 [Oxytetracycline (Terramycin)]  0.99
